Consider 40 compounds from PubChem BioAssay (Tox21).

Results filed as inconclusive are left out. Calls of active or inactive are those of the source. The call rests on the fitted dose curve; in most records, active means well fitted activation curve with a large enough effect in the repeat runs; inconclusive means weak or mixed curves; inactive means no such curve, though single readings can be large or run the other way.
On the % scale 0 is the no-effect control and ±100 the full control effect.

Chain of Aryl hydrocarbon receptor (Homo sapiens) (P35869 whole entry, looked up): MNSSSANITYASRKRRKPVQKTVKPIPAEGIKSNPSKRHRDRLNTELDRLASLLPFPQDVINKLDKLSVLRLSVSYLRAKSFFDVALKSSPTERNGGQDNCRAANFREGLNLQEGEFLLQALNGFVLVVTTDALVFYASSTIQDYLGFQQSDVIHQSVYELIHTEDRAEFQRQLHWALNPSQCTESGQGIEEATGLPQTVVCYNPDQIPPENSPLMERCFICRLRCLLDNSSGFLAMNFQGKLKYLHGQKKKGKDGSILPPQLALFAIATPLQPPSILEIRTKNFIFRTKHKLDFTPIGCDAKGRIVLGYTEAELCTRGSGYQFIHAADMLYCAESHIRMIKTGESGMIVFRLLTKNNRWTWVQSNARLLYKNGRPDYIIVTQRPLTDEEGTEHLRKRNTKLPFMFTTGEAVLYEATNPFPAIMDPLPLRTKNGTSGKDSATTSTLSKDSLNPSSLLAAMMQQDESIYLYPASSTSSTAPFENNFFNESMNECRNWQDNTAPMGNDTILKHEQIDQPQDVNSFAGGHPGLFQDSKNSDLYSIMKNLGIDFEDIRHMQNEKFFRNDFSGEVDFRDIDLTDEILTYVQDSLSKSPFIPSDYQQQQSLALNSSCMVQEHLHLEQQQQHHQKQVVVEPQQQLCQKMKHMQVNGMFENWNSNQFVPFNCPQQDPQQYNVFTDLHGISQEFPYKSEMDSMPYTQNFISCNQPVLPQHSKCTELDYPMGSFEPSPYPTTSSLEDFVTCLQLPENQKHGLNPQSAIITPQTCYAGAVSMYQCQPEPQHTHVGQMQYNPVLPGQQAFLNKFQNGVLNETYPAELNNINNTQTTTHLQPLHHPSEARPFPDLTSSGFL

The target in the test is Aryl hydrocarbon receptor (Homo sapiens) (UniProt P35869). Kind of test: qHTS assay to identify small molecule that activate the aryl hydrocarbon receptor (AhR) signaling pathway (AID 743085).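 Further: HG2L7.5c1 human HepG2 liver cells with stably integrated DRE-driven firefly reporter; nearly all actives have a fitted effect of over 15% in size.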 To be noted: HepG2 AhR-luc (HG2L7.5c1), luciferase, 24 h; series mostly up to 70.3 µM; activation: at the top concentration. An excerpt:
U.S. Tox21 Program National Center for Advancing Translational Sciences [NCATS] NIH Chemical Genomics Center [NCGC] U.S. Environmental Protection Agency [EPA] National Institutes of Environmental Health Sciences [NIEHS] National Toxicology Program [NTP] U.S. Food and Drug Administration [FDA] Tox21 Assay overview: The Aryl hydrocarbon Receptor (AhR), a member of the family of basic helix-loop-helix transcription factors, is crucial to adaptive responses to environmental changes. AhR mediates cellular responses to environmental pollutants such as aromatic hydrocarbons through induction of phase I and II enzymes but also interacts with other nuclear receptor signaling pathways. A cell based HepG2-AhR-luc assay (HG2L7.5c1 cell line, developed by Dr. Michael S. Denison, University of California at Davis, was used to assess the activation of AhR. HepG2 (human hepatocellular carcinoma) cells were stably transfected with an Ah receptor-responsive firefly luciferase reporter gene plasmid containing 20 dioxin responsive elements and luciferase reporter gene. Increased luciferase activity can be used to identify the compounds that induce AhR activation.
Tox21 Assay Protocol Summary: 4000 cells in 5 uL/well were dispensed into white wall/solid bottom 1536-well plates using a Multidrop Combi (Thermo Fisher Scientific Inc., Waltham, MA) dispenser. After the assay plates were incubated at 37C for 5 h, 23 nL of compound or DMSO vehicle was transferred to the assay plates by a pintool station (Kalypsys, San Diego, CA). The plates were incubated at 37C for 24 hr. After 1 ul/well of CellTiter-Fluor reagent (Promega, Madison, WI) was added into the assay plates using a Flying Reagent Dispenser (FRD) (Aurora Discovery, CA), the assay plates were incubated at 37C for 30 min. The fluorescence intensity in the plates was measured using a ViewLux plate reader (PerkinElmer, Shelton, CT), followed by the addition of 4 uL of ONE-Glo Luciferase Assay reagent (Promega) using an FRD (Aurora Discovery). After the assay plates were incubated at room temperature for 30 min, luminescence intensity was measured using a ViewLux plate reader (Perkin Elmer).
With `CN1CCN(C(c2ccccc2)c2ccccc2)CC1`, the “activation” value is -1.02% [at 32.5 µM] (inactive).
On the same count and under the same terms, with `OC(CN1CCC(Cc2ccc(F)cc2)CC1)c1ccc(Cl)cc1` (stereo not given) the figure was -0.264% (inactive); with `O=C(O)CC(=O)C(=O)O`, -2.26% [at 95 µM] (inactive); with `CNCCCN1c2ccccc2CCc2ccccc21`, -1.3% [at 32.5 µM] (inactive).
Still for that read-out and setting: with `O=C1C(O)=C(O)C(=O)C(O)=C1O` the figure was -2.7% (inactive).
Consider `CC1CCC(=O)C1=O` (stereo not given), for which the “activation” value is -0.0268% [at 95 µM] (inactive).
The same measure, in the same setting: the value for `C=CCOC(=O)CCC1CCCCC1` was -1.28% (inactive); that for `NC(N)=NCCC[C@H](N)C(=O)O` was -2.44% (inactive).
The same measure, in the same setting: with `CN(Cc1ccc(C(C)(C)C)cc1)Cc1cccc2ccccc12` the figure was 2.88% (inactive).
Same read-out and setting: the value for `CCCCC(CC)COC(=O)COc1ccc(Cl)cc1Cl` (stereo not given) was 2.19% [at 95 µM] (inactive); that for `C/C(=C(\CCOP(=O)(O)O)SC(=O)c1ccccc1)N(C=O)Cc1cnc(C)nc1N` was 0.163% [at 32.5 µM] (inactive).
Take `CN(C)C(=O)NC1(c2ccccc2)CCN(CC[C@@]2(c3ccc(F)c(F)c3)CN(C(=O)c3ccccc3)CCO2)CC1`: the “activation” value was -0.401% (inactive).
With `N=c1ccn2c(n1)O[C@H]1[C@H](O)[C@@H](CO)O[C@H]12`, the Potency result was “inactive”.
Consider `CC(=O)OC[C@H]1O[C@@H](n2ncc(=O)[nH]c2=O)[C@H](OC(C)=O)[C@@H]1OC(C)=O`, for which the “activation” value was -0.578% (inactive).
Still for that read-out and setting: with `c1ccc(CNCCNCc2ccccc2)cc1` the figure was -3.42% (inactive); with `CC(=O)c1ccc2c(c1)N(CCCN(C)C)c1ccccc1S2`, 0.599% [at 32.5 µM] (inactive); with `CCCCCCCCCCCCCCOS(=O)(=O)O`, 1.5% (inactive).
On the same count and under the same terms, the value for `COC(C)(C)CCO` was -0.425% (inactive); that for `Clc1ccc(Cn2c(CN3CCCC3)nc3ccccc32)cc1` was -0.0957% [at 32.5 µM] (inactive); that for `NCc1ccccc1Sc1ccccc1CO` was 4.77% (inactive).
In the case of `CN(C)c1ccc(CCO)cc1`, the “activation” value was -1.21% (inactive).
As to `O=C(NCCO[N+](=O)[O-])c1cccnc1`, the “activation” value is -0.305% (inactive).
In the case of `O=C(O)CNCC(=O)O`, the activation is 1.31% [at 8.47 µM] (inactive).
Consider `O=C1OC(CN2CCOCC2)CN1/N=C/c1ccc([N+](=O)[O-])o1` (stereo not given), for which the “activation” value is 2.74% [at 32.5 µM] (inactive).
Regarding `C=CC(=O)OCCOCCOCCOCCOC(=O)C=C`, the Potency result is “inactive”.
Turning to `O=C(Cl)c1cc(C(=O)Cl)cc(C(=O)Cl)c1`, the “activation” value is 3.72% (inactive).
Same read-out and setting: with `CNCCCCOc1ccccc1Cc1ccccc1` the figure was -3.53% (inactive); with `C=C1[C@H]2CC[C@@H]3[C@H]2C(C)(C)CCC[C@]13C`, -0.39% (inactive).
With `CC(C)(C)OCC1CO1` (stereo not given), the “activation” value is 2.89% [at 95 µM] (inactive).
`C[C@@H]1C[C@H]2O[C@@]3(O[C@@H]2C(C)(C)O)[C@H](O)[C@@]2(C)[C@@H]4CC[C@H]5C(C)(C)[C@@H](O[C@@H]6OC[C@@H](O)[C@H](O)[C@H]6O)CC[C@@]56C[C@@]46CC[C@]2(C)[C@@H]13`: the “activation” value is 2.31% (inactive).
The same measure, in the same setting: with `COc1ccc(C)cc1[N+](=O)[O-]` the figure was 2.07% [at 95 µM] (inactive).
Same read-out and setting: with `O=C(O)c1ccc(S(=O)(=O)O)cc1C(=O)O` the figure was -2.4% (inactive).
On the same count and under the same terms, with `Nc1ccc(S(=O)(=O)Nc2ccccc2)cc1` the figure was 1.82% (inactive).
Take `NCC(=O)CCC(=O)O`: the “activation” value is -0.0504% (inactive).
Still for that read-out and setting: with `CCCCCCCC/C=C\CCCCCCCC(=O)OCC` the figure was -0.581% (inactive).
Consider `CNC(=O)CN(CCN(CCN(CC(=O)[O-])CC(=O)NC)CC(=O)[O-])CC(=O)[O-].O.[Gd+3]`, for which the Potency entry is “inactive”.
With `C[N+]1(CC2COC(c3ccccc3)(C3CCCCC3)O2)CCCCC1` (stereo not given), the “activation” value is -2.62% (inactive).
The same measure, in the same setting: with `CCOc1ccc(O)cc1` the figure was 0.93% (inactive).
On the same count and under the same terms, the value for `CCOc1ccc(N=Nc2ccc(/C=C/c3ccc(N=Nc4ccc(OCC)cc4)cc3S(=O)(=O)O)c(S(=O)(=O)O)c2)cc1` was -0.817% (inactive); that for `O=C(O)c1ccccc1Cl` was -0.296% (inactive).
